Molecules are shown by their SMILES. Records with an inconclusive call do not appear. Entries that show only a call come without a potency. The source made the active and inactive calls. The call rests on the fitted dose curve; in most records, active means well fitted curve in the direction sought with a large enough effect in the repeat runs; inconclusive means weak or mixed curves; inactive means no such curve, though single readings can be large; an effect the other way counts as inactive or inconclusive. Positions of bridges follow the written chain, without caps; N, C: chain ends. Non-standard residues stand in square brackets, D forms with d. Residues, ends and D or L forms follow the SMILES beside them. *: point of attachment. pGlu = O=C1CC[C@@H](C(=O)O)N1; X2 = CC[C@H](C)CCCCC(=O)*; Thz = O=C(O)[C@@H]1CSCN1; Dab = NCC[C@H](N)C(=O)O

Sequence of Aromatase (Homo sapiens) (P11511 whole entry, looked up): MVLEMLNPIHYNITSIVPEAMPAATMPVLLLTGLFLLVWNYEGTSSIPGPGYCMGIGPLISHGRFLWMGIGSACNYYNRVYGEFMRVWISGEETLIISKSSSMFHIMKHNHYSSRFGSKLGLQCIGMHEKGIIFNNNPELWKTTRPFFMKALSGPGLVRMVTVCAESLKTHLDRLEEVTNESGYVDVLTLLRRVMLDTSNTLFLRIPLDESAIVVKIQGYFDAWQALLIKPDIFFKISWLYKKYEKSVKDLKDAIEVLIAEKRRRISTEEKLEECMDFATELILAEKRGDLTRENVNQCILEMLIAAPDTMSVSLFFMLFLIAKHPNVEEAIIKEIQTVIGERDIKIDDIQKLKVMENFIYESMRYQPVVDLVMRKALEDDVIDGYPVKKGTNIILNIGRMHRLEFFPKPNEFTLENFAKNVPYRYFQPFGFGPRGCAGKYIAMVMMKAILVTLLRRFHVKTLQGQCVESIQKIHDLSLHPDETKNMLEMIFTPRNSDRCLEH

Test system in the first assay: not listed separately
Kind of assay: qHTS assay to identify small molecule antagonists of the estrogen receptor alpha (ER-alpha) signaling pathway using the BG1 cell line - cell viability counter screen (AID 743081).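 Further: compound given together with 17beta-estradiol as the ER stimulus; nearly all actives have a fitted effect of over 45% in size.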 Conditions: BG1Luc4E2 viability, CellTiter-Fluor, 22 h; series mostly up to 70.3 µM. In general terms: qHTS replaces the single test concentration by a dilution series.
As for `CC[C@H]1NC(=O)[C@@H](NC(=O)c2ncccc2O)[C@@H](C)OC(=O)[C@H](c2ccccc2)NC(=O)[C@@H]2CC(=O)CCN2C(=O)[C@H](Cc2ccccc2)N(C)C(=O)[C@@H]2CCCN2C1=O`, the Potency result was “inactive”. Same read-out and setting: in the case of `CC(O)[C@H]1CC[C@H]2[C@@H]3CC[C@@H]4C[C@@H](O)CC[C@]4(C)[C@H]3CC[C@]12C` (stereo not given in full) it was “inactive”.

As for `CC(=O)N(CC(C)C(=O)O)c1c(I)cc(I)c(N)c1I` (stereo not given), the Potency entry is “inactive”.

For the molecule `CCN1C(=O)NC(c2ccccc2)C1=O` (stereo not given), the Potency result is “inactive”.

Another assay concerns the target Aromatase (Homo sapiens) (UniProt P11511). In words: qHTS assay to identify aromatase inhibitors (AID 743083). Further: nearly all actives have a fitted effect of over 55% in size. Further: potency means the concentration at half of the fitted maximal effect. Conditions: MCF-7 aro ERE, testosterone-driven ERE luciferase, 24 h; series mostly up to 70.3 µM.
Regarding `CS(=O)(=O)NC(=O)CCC/C=C\C[C@H]1C(=O)C[C@@H](O)[C@@H]1/C=C/[C@H](O)COc1ccccc1`, the Potency result is “inactive”. In the case of `c1ccc2cc(C3=NCCN3)ccc2c1`, the Potency entry was “inactive”. Take `CCC[C@@H]1C[C@@H](C(=O)N[C@@H]([C@H]2O[C@H](SC)[C@H](O)[C@@H](O)[C@H]2O)[C@H](C)Cl)N(C)C1`: the Potency entry was “inactive”.

For the molecule `CCCCC/C=C\CCC(=O)N[C@H]1[C@H](Oc2c3cc4cc2Oc2ccc(cc2Cl)[C@@H](O[C@@H]2O[C@H](CO)[C@@H](O)[C@H](O)[C@H]2NC(C)=O)[C@@H]2NC(=O)[C@H](NC(=O)[C@@H]4NC(=O)[C@H]4NC(=O)[C@@H](Cc5ccc(c(Cl)c5)O3)NC(=O)[C@H](N)c3ccc(O)c(c3)Oc3cc(O)cc4c3)c3ccc(O)c(c3)-c3c(O[C@H]4O[C@H](CO)[C@@H](O)[C@H](O)[C@@H]4O)cc(O)cc3[C@@H](C(=O)O)NC2=O)O[C@H](CO)[C@@H](O)[C@@H]1O`, the Potency entry is “inactive”. For `O.O=C([O-])CC([S-])C(=O)[O-].[Au+].[Na+].[Na+]` (stereo not given), the Potency entry was “inactive”. On the same count and under the same terms, in the case of `C=CC1=C(C)C2=CC3=NC(=C(CC(=O)[O-])C4=NC(=C(C)C4=C([O-])[O-])C=c4[n-]c(c(C)c4CC)=CC1=N2)C(CCC(=O)[O-])C3C.[Cu+2].[Na+].[Na+].[Na+]` (stereo not given) it was “inactive”; in that of `O=C1CC[C@@H](C(=O)N2CSC[C@H]2C(=O)O)N1` ([pGlu]-[Thz]-OH), “inactive”.

`CN1[C@@H]2CCC[C@H]1CC(NC(=O)c1nn(C)c3ccccc13)C2` (stereo not given in full): the Potency entry was “inactive”. `CC(=O)N[C@@H]1C(O[C@H]2O[C@H](C(=O)O)C(O)[C@H](O)[C@H]2O)[C@H](O)[C@@H](CO)O[C@H]1O[C@@H]1C(C(=O)O)O[C@@H](O[C@H]2[C@H](O)[C@@H](CO)OC(O)[C@@H]2NC(C)=O)[C@H](O)[C@H]1O` (stereo not given in full): the Potency entry is “inactive”. As for `COC(=O)[C@H]1[C@H]2C[C@@H]3c4[nH]c5cc(OC)ccc5c4CCN3C[C@H]2C[C@@H](OC(=O)/C=C/c2cc(OC)c(OC)c(OC)c2)[C@@H]1OC`, the Potency result was “inactive”. On the same count and under the same terms, for `CC(C)[C@H](N)C(=O)OCC(CO)OCn1cnc2c(=O)[nH]c(N)nc21` (stereo not given in full) the value was “inactive”.

As for `N[C@H](CCC(=O)O)C(=O)O`, the Potency result is “inactive”.

Consider `CCOC(=O)Cc1cccc(-c2cc(CCCCCCc3ccc(O[C@H]4O[C@H](COC(C)=O)[C@@H](OC(C)=O)[C@H](OC(C)=O)[C@@H]4OC(C)=O)c(-c4cccc(CC(=O)OCC)c4)c3)ccc2O[C@H]2O[C@H](COC(C)=O)[C@@H](OC(C)=O)[C@H](OC(C)=O)[C@@H]2OC(C)=O)c1`, for which the Potency result is “inactive”. On the same count and under the same terms, in the case of `CC1(C)[C@@H]2CC[C@@]1(C)[C@H](OC(=O)CSC#N)C2` it was “inactive”; in that of `OC[C@H]1O[C@@H](n2cnc3c2NC=NC[C@H]3O)C[C@@H]1O`, “inactive”; in that of `CCC(=O)OCC(=O)[C@@]1(OC(=O)CC)[C@@H](C)C[C@H]2[C@@H]3CCC4=CC(=O)C=C[C@]4(C)[C@@]3(Cl)[C@@H](O)C[C@@]21C`, 2660 nM (active). Take `CC(C)[C@@H](C)/C=C/[C@@H](C)[C@H]1CC[C@H]2/C(=C/C=C3\C[C@@H](O)CC[C@@H]3C)CCC[C@]12C`: the Potency entry is “inactive”. For the molecule `CC(=O)O[C@H]1CC[C@@]2(C)C(=CC[C@@H]3[C@@H]2CC[C@]2(C)C(c4cccnc4)=CC[C@@H]32)C1`, the Potency result was “inactive”.

In the case of `CCOC(=O)c1c[nH]c2cc(OCC(C)C)c(OCC(C)C)cc2c1=O`, the Potency entry was “inactive”. On the same count and under the same terms, for `Cc1ccc(C2(O)CCN(CCCC(=O)c3ccc(F)cc3)CC2)cc1` the value was “inactive”; for `CN1c2c(nc(N)[nH]c2=O)NCC1CNc1ccc(C(=O)NC(CCC(=O)O)C(=O)O)cc1` (stereo not given), “inactive”. Still for that read-out and setting: for `COc1ccc2cc([C@H](C)CO)ccc2c1` the value was “inactive”. Still for that read-out and setting: in the case of `CC1(C)N=C(N)N=C(N)N1c1ccc(Cl)cc1` it was “inactive”; in that of `CC[C@H](C)CCCCC(=O)N[C@@H](CCN)C(=O)N[C@H](C(=O)N[C@@H](CCN)C(=O)N[C@H]1CCNC(=O)[C@@H]([C@H](C)O)NC(=O)[C@H](CCN)NC(=O)[C@H](CCN)NC(=O)[C@H](CC(C)C)NC(=O)[C@@H](CC(C)C)NC(=O)[C@H](CCN)NC1=O)[C@@H](C)O` (X2-[Dab]T[Dab][Dab][Dab][dL]L[Dab][Dab][dT]; lactam 4-C), “inactive”; in that of `N[C@@H](C(=O)N[C@@H]1C(=O)N2C(C(=O)O)=C(Cl)CC[C@H]12)c1ccccc1`, “inactive”.

Regarding `O=P(O)(O)C(O)(Cc1cnc2ccccn12)P(=O)(O)O`, the Potency entry is “inactive”. Turning to `Cc1cccc(C)c1Nc1ncccc1C(=O)O`, the Potency entry was “inactive”. As to `CNCC(O)c1ccc(OC(=O)C(C)(C)C)c(OC(=O)C(C)(C)C)c1` (stereo not given), the Potency result is “inactive”.

In the case of `CN[C@@H]1[C@@H](O)[C@@H](O[C@@H]2[C@@H](O)[C@H](O[C@H]3O[C@H](CN)[C@@H](O)[C@H](O)[C@H]3O)[C@@H](N)C[C@H]2NC(=O)C(O)CN)OC[C@]1(C)O` (stereo not given in full), the Potency entry was “inactive”. Still for that read-out and setting: in the case of `CO/N=C(\C(=O)N[C@@H]1C(=O)N2C(C(=O)O)=CCS[C@H]12)c1csc(N)n1` it was “inactive”; in that of `CC(C)C(=O)OCC(=O)[C@@]12O[C@H](C3CCCCC3)O[C@@H]1C[C@H]1[C@@H]3CCC4=CC(=O)C=C[C@]4(C)[C@H]3[C@@H](O)C[C@@]12C`, “inactive”; in that of `O=C(O)CCC/C=C\C[C@@H]1[C@@H](/C=C/[C@@H](O)COc2cccc(Cl)c2)[C@H](O)C[C@@H]1O`, “inactive”.

In the case of `CC[C@H]1NC(=O)[C@@H](NC(=O)c2ncccc2O)[C@@H](C)OC(=O)[C@H](c2ccccc2)NC(=O)[C@@H]2CC(=O)CCN2C(=O)[C@H](Cc2ccccc2)N(C)C(=O)[C@@H]2CCCN2C1=O`, the Potency result was “inactive”. As for `CC(O)[C@H]1CC[C@H]2[C@@H]3CC[C@@H]4C[C@@H](O)CC[C@]4(C)[C@H]3CC[C@]12C` (stereo not given in full), the Potency result is “inactive”. Still for that read-out and setting: for `CC(=O)N(CC(C)C(=O)O)c1c(I)cc(I)c(N)c1I` (stereo not given) the value was “inactive”. `CCN1C(=O)NC(c2ccccc2)C1=O` (stereo not given): the Potency entry is “inactive”.

Values taken from PubChem BioAssay (Tox21).
